“And” between values parts separate entries of the source, which are not always exact repeats. Equal entries are not always repeated. In all, about 16,000 compounds went through this assay and about 2,600 (16%) were called active. Inconclusive results (about 20%) are left out. This is one part of a sample in which actives are shown more often than they occur. A number with no mark means an inactive call. Calls follow the shape of the dose curve; as a rule, active = well fitted curve in the direction sought with a large enough effect; inconclusive = small, poorly fitted or top-dose-only effect, or effect the other way; inactive = no such curve, though single readings can be large or run the other way.
The compounds below were run against Cytochrome P450 2D6 (Homo sapiens) (UniProt P10635) (assay: Cytochrome panel assay with activity outcomes). Settings: recombinant CYP, pro-luciferin dealkylation, luminescence, p450-cyp2d6; series mostly up to 57.1 µM; activity, negative = inhibition: at the top concentration.
Chain of Cytochrome P450 2D6 (Homo sapiens) (P10635 whole entry, looked up): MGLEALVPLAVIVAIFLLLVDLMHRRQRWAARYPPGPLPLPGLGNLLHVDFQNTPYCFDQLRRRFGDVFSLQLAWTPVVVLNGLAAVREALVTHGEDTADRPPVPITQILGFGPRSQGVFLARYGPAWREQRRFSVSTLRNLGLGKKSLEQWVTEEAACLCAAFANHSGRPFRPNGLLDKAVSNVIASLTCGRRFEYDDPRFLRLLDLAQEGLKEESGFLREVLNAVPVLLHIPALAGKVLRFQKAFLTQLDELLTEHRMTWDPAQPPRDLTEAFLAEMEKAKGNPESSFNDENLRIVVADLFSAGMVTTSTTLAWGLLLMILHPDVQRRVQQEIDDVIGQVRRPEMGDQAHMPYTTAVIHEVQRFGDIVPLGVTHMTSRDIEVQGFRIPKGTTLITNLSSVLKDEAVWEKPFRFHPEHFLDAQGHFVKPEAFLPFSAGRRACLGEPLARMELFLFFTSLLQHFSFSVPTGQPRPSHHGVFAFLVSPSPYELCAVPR
Experimental: The P450 gene superfamily is involved in the metabolism and clearance of xenobiotics. This assay used various human CYP P450 isozymes to measure the dealkylation of various pro-luciferin substrates to luciferin. The luciferin is then measured by luminescence after the addition of a luciferase detection reagent. Pro-luciferin substrate concentration in the assay was equal to its KM for its CYP P450 isozyme. Inhibitors and some substrates limit the production of luciferin, and decrease measured luminescence.
NCGC Assay Protocol Summary:
1, Reagent, 2 uL, Isozyme and Pro-Luciferin
2, Library compounds, 23 nl, 40 uM to 0.24 nM dilution series
3, Controls, 23 nl, Isozyme specific inhibitor
4, Reagent, 2 uL, NADPH regeneration solution
5, Incubation time, 60 min, Isozyme specific temperature
6, Reagent, 4ul, Detection reagent
7, Incubation time, 20 min, Isozyme specific temperature
8, Detection, 1 sec, ViewLux luminescent read
The luciferase-based P450-GloTM Screening Systems were obtained from Promega (Madison, WI) for CYP 1A2 (V9770), CYP 2C9 (V9790), CYP2 C19 (V9880), CYP 2D6 (V9890), and CYP 3A4 Luciferin-PPXE (V9910) and were adapted for 1,536-well microplates and an automated protocol. The control compounds furafylline for 1A2 (F124), sulfaphenazole for CYP 2C9 (S0758), ketoconazole for CYP 2C19 (K1003), quinidine for 2D6 (Q3625), and ketoconazole for 3A4 (K1003) were purchased from Sigma Aldrich (St. Louis, MO). Recombinant P450 enzymes were obtained from baculovirus constructs expressed in insect cells (BD/Gentest).
Medium-binding white solid Kalypsys plates used. Mixtures kept on ice. 1A2: 10 nM 1A2, 100 uM Luc-ME, 100 mM KPO4; 2C9: 10 nM 2C9, 100 uM Luc-H, 25 mM KPO4; 2C19: 5 nM 2C19, 10 uM Luc-H EGE, 50 mM KPO4; 2D6: 5 nM 2D6, 30 uM Luc-ME EGE, 100 mM KPO4; 3A4: 10 nM, 25 uM Luc-PPXE. All amounts are reflected in their final concentration, working concentration is 2x.
NADPH regeneration solution: 1.3 mM NADP+, 3.3 mM glucose-6-phosphate, 3.3 mM MgCl2, 0.4 U/mL glucose-6-phosphate dehydrogenase for all isozymes, 200 mM KPO4 for 3A4. Mixture prepared at RT but kept on ice during automated run.
RT incubation in auxilliary plate hotel for 1A2, 2D6, and 3A4; 37C for 2C9 and 2C19.
Keywords: P450, CYP1A2, CYP2C19, CYP2C9, CYP2D6, CYP3A4, Luciferase, MLSMR, MLSCN, NIH Roadmap, qHTS, NCGC
% is scaled to controls: 0 for no effect and ±100 for the full control effect.

Row | Structure (SMILES) | activity, negative = inhibition | AC50
1 | c1csc(CN2CCC3(CCNCC3)CC2)n1 | 5.07% | 
2 | O=C(c1cc(-c2ccccc2)nc2ccccc12)N1CCC2(CC1)OCCO2 | -2.96% | 
3 | COc1cc(C=C(C#N)C#N)cc(O)c1O | -10.1% | 
4 | CCN(CC)CCn1ncc2c(N)ncnc21 | 4.3% [at 11.4 µM] | 
5 | Cn1c(O)c(C(c2ccccn2)c2c(O)n(C)c(=S)[nH]c2=O)c(=O)[nH]c1=S | 12.2% | 
6 | S=C(S)N1CCCC1 | -6.69% | 
7 | CC12CN3CC(C)(CN(C1)C31CCSCC1)C2=O | -17.1% | 
8 | COc1ccc(C(=O)O[C@H]2CC[C@@]3(C)[C@H]4CC[C@H]5[C@]3(C[C@]3(O)[C@H]6CN7C[C@H](C)CC[C@H]7[C@](C)(O)[C@]6(O)[C@H](O)C[C@]53O)O[C@]24O)cc1OC | 13.4% [at 11.4 µM] | 
9 | CC(=O)[C@]1(O)CC[C@@H]2[C@H]3C[C@@H](C)C4=CC(=O)CC[C@@]4(C)[C@H]3[C@@H](O)C[C@]21C | 1.26% [at 11.4 µM] | 
10 | CCCCn1c(O)c(C=NCCN2CCCCC2)c(=O)[nH]c1=O | -3.07% | 
11 | COc1ccc(C(=O)c2c(C)n(CCN3CCOCC3)c3cc(I)ccc23)cc1 | 6.13% | 
12 | CC[C@]1(C2=NCCN2)Cc2ccccc2O1 |  | 12.6 µM (active)
13 | CC(C)C(=O)CP(=O)(O)O | -4.98% [at 11.4 µM] | 
14 | COc1ccc(-n2nc(C(F)(F)F)cc2-c2ccc(Cl)cc2)cc1 | 0.773% | 
15 | C[C@@H]1Cc2cc3c(cc2C(c2ccc(N)cc2)=NN1)OCO3 |  | 31.6 µM (active)
16 | O=C1CN=C(c2cccs2)c2c(sc3c2CCCC3)N1 |  | 1 µM (active)
17 | Cc1ccccc1-n1c(O)c(C=Nc2ccc(N(C)C)cc2)c(=O)[nH]c1=O | -6.05% | 
18 | CC[C@@H](CO)NC(=O)[C@H]1C=C2c3cccc4c3c(cn4C)C[C@H]2N(C)C1 |  | 12.6 µM (active)
19 | Nc1nnnn1CCO | 3.8% [at 11.4 µM] | 
20 | CN(C)CCN(C)CCc1ccc(Cl)c(Cl)c1 | -0.0606% | 
21 | N/C(=N\N=C/c1ccc(-c2ccc(O)c(C(=O)O)c2)o1)N[N+](=O)[O-] | -7.29% | 
22 | CC(C)CN1CC2(CCN(C(=O)Oc3ccccc3)CC2)C1 | 11.2% | 

Row | Structure (SMILES) | activity, negative = inhibition | AC50
23 | Cc1c([C@@H](C)[C@H]2NC[C@H](C)C[C@@H]2O)ccc2c1C[C@@H]1[C@H]2CC=C2C[C@@H](O)CC[C@@]21C | 9.78% [at 11.4 µM] | 
24 | COc1cc2c(cc1O)[C@H]1Cc3ccc(OC)c(O)c3CN1CC2 |  | 0.0316 µM (active)
25 | CCCc1cc2c(n1Cc1ccc(C)cc1)C(C)C1CN(C(=O)c3ccccc3)C(C)(C(=O)OC)C21 (centres undefined) | -18% | 
26 | CCN(CC)c1ncnc2c1ncn2[C@@H]1O[C@@H](COP(=O)(O)OP(=O)(O)C(Br)(Br)P(=O)(O)O)[C@H](O)[C@@H]1O | -10.4% | 
27 | CCN(CC)C(=O)N[C@@H]1C[C@H]2c3cccc4[nH]cc(c34)C[C@@H]2N(C)C1 |  | 15.8 nM (active) and 10 nM (active)
28 | Cn1ccnc1 | 7.17% | 
29 | CN1CCc2nc3ccc(F)cc3c(C(N)=O)c2C1 | -18.2% | 
30 | Cc1c2ccncc2c(C)c2c1[nH]c1ccccc12 |  | 6.31 µM (active)
31 | CP(=O)(O)CCCN |  | inactive
32 | c1ccc2c(c1)-c1ccccc1C2N1CC2CCC(CC2)C1 |  | 3.98 µM (active)
33 | CNCCCc1ccccc1 | -18.3% | 
34 | CSCC[C@@H](N)P(C)(=O)O | 3.31% [at 11.4 µM] | 
35 | O=C(Cc1ccc(Cl)c(Cl)c1)N1CCCC[C@H]1CN1CCCC1 |  | 7.94 µM (active) and 2.51 µM (active)
36 | O=C(c1ccccc1)[C@H]1[C@H](c2ccccc2[N+](=O)[O-])N1C1CCCCC1 (some centres undefined) | -1.09% [at 11.4 µM] | 
37 | CN(C)CCC(=O)[C@@]1(O)CC[C@H]2[C@H]3CC=C4C[C@@H](O)CC[C@]4(C)[C@H]3CC[C@]21C | -9.11% [at 11.4 µM] | 
38 | CC(NCc1ccc(Cl)cc1)C(O)c1ccccc1 (centres undefined) |  | 0.0708 µM (active)
39 | CN1C(=O)c2ccccc2Sc2ccc(C(=O)N3CCC4(CC3)OCCO4)cc21 | 13.9% | 
40 | C[C@H](CC(C#N)(c1ccccc1)c1ccccc1)N1CCCCC1 |  | 2.51 µM (active)
41 | C=CCN1C[C@@H](C)N([C@H](c2ccc(C(=O)N(CC)CC)cc2)c2cccc(OC)c2)C[C@H]1C |  | 31.6 µM (active)
42 | COc1ccc(NC(=O)N2CCCC3(CCN(C(=O)Oc4ccccc4)CC3)C2)cc1 | -1.09% | 
43 | COc1ccc2[nH]c3c(c2c1)CCNC3 |  | 12.6 µM (active)
44 | CN(C(=O)Cc1ccc(Cl)c(Cl)c1)[C@@H](CN1CCCC1)c1cccc(OCC(=O)O)c1 | 0.96% | 

— PubChem BioAssay AID1851 (National Center for Advancing Translational Sciences (NCATS), 2009)
